Records with an inconclusive call do not appear. Unmarked numbers belong to inactive results. Active and inactive are the calls of the source. Calls come from the whole dose curve; as a rule, active = well fitted curve in the direction sought with a large enough effect; inconclusive = small, poorly fitted or top-dose-only effect, or another doubt; inactive = no such curve, though single readings can be large; an effect the other way counts as inactive or inconclusive. Square brackets hold non-standard residues; d marks the D form. Peptide text beside a SMILES is read from it. * marks the point of attachment. ξ: configuration not given here. Hexanoyl = CCCCCC(=O)*; ξL = CC(C)CC(N)C(=O)O
Test: qHTS assay for small molecule disruptors of mitochondrial membrane potential screened against the NCATS CANVASS Library (AID 1347389); note: nearly all actives have a fitted effect of over 60% in size
Settings: HepG2 mitochondrial membrane potential, m-MPI red/green ratio, 1.5 h; series mostly up to 46.1 µM; activity change, negative = depolarization: at the top concentration
In short: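 Cells (HepG2) seeded the day before received compound or DMSO for 1 hr, then Mito-MPS dye for 30 min at 37C; emission at 590 nm over 535 nm gave the polarization signal.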
% is set by controls: 0 for no effect and ±100 for the full control effect.

| SMILES | activity change, negative = depolarization [%] |
| --- | --- |
| C=C[C@@]1(C)CC[C@@H]([C@H](C)C(C)=O)O1 | -0.974 |
| C/C=C(/CO)C(=O)O[C@@H]1[C@H](O)[C@@H](C(=O)OC)O[C@@H]2C[C@H]3OC(n4cnc5c(N)ncnc54)[C@H](OC)[C@H]3O[C@@]12O (stereo not given in full) | -6.99 |
| C/C=C/[C@H]1[C@H]2C(=O)c3c(O)c(C)c(O)c(C)c3[C@]1(C(=O)O)C(=O)C=C2C | 4.66 |
| C[C@@]12C[C@@H](C[C@@H]3C(=O)O[C@@H](c4ccoc4)[C@H](OC(=O)c4ccccc4)[C@@H]31)OC2=O | 2.84 |
| C=C1CCC2C(C)(C(=O)O)CCC(CC/C(C)=C/C(=O)NC(CCC(N)=O)C(=O)O)[C@@]2(C)C1 (stereo not given in full) | 1.14 |
| C=C1[C@@]2(C)CC3C4(C)CCC(O)C(C)(C)C4CCC3(C)[C@]1(C(=O)OC)C(=O)C(C)(O)C2=O (stereo not given in full) | 1.18 |
| CC(C)=CCC[C@]1(C)[C@H]2CC(=O)[C@@]3(CO3)[C@@H]1C2 | 1.42 |
| CCCCCC(=O)N[C@@H](CC(C)C)C(=O)N[C@H](C=O)CCC(=O)O (Hexanoyl-Leu-Glu-aldehyde) | 0.0141 |
| COc1ccc([C@@H]2c3cc4c(cc3C(=O)C(C)C2C)OCO4)cc1OC (stereo not given in full) | -6.06 |
| CC1(C)CC[C@]2(CO)CC[C@]3(C)C(=CCC4[C@@]5(C)CC[C@H](O)C(C)(C)C5CC[C@]43C)C2C1 (stereo not given in full) | 0.725 |

Test: Secretion counterscreen for inhibitors of the SERCaMP assay screened against the NCATS CANVASS Library (AID 1347390);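 note: light from luciferase secreted into medium read as a measure of general secretion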; note: potency is the fitted concentration of half-maximal effect
Settings: SH-SY5Y constitutive GLuc secretion, luminescence, 20 h; series mostly up to 76.6 µM; activity change, negative = inhibition: at the top concentration
In short: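 SH-SY5Y-GLuc STOP cells; 4 h attach; cpds 0.001 - 77 uM (qHTS, 11 pts), 20 h 37C/5% CO2; coelenterazine in glow buffer; luminescence, 5 s exposure.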

| SMILES | activity change, negative = inhibition [%] | Potency |
| --- | --- | --- |
| CC(=O)N[C@H](C)c1nc(/C=C/C=C/C(=O)CC2CC(=O)CC[C@]2(C)O)cs1 (stereo not given in full) | -25.5 |  |
| CN1C(=O)C(=O)N2C(=C[C@]3(c4c[nH]c5ccccc45)c4ccccc4N[C@H]23)C1=O | -13.9 |  |
| CN1CC[C@]23c4ccccc4N[C@H]1[C@]21CCN(C)[C@H]3Nc2ccccc21 | -4.8 |  |
| C/C=C1/C2=CCCN3C(=O)O[C@H]([C@H]1O)[C@H]23 | 0.133 |  |
| COc1c(O)cc(O)c2c(=O)cc(-c3ccccc3)oc12 | -27.3 |  |
| COC1C(C)OC(OCC23C[C@@H]4[C@H](C)CC[C@H]4C4(C=O)CC2C=C(C(C)C)C34C(=O)O)[C@@H](O)[C@H]1O (stereo not given in full) | -13.4 |  |
| CN1CC[C@@]2([C@@]34CCN(C)[C@@H]3Nc3ccccc34)c3ccccc3N[C@@H]12 | -15.2 |  |
| CC[C@@H](C)[C@H]1NC(=O)C(CC(C)C)NC(=O)[C@@H](CC(C)C)NC(=O)[C@H](Cc2c[nH]c3ccccc23)NC(=O)CNC(=O)[C@@H](CC(N)=O)NC1=O (stereo partly drawn) (cyclo(GW[dL][ξL][dI][dN])) | -28.7 |  |
| Cc1cc(O)cc2c1C(=O)c1c(O)cc(O)cc1C2=O | -1.17 |  |
| C=C(Cl)[C@](Cl)(CBr)CC[C@@H](Br)C(C)(C)Cl | 28.9 |  |
| C=C(C)C(=O)O[C@H]1C[C@@]2(C)OC(=CC2=O)/C(C)=C\[C@H]2OC(=O)C(=C)[C@H]12 |  | 3.05 µM (active) |
| C=C[C@]1(C)CC[C@@H]([C@H](C)C(=O)CC=C(C)C)O1 | 22.6 |  |
| [C-]#[N+][C@@]12C(=O)[C@@H]3[C@@H](O[C@@]4(C(=O)N(C)c5cccc1c54)C3(C)C)C(=O)[C@@]2(C)C=C | 5.68 |  |
| COC(=O)c1cccc2oc(-c3cccc4oc(-c5c(C)cccc5O)nc34)nc12 | 18.7 |  |
| C[C@@]12CCC[C@@](C)(C(=O)OP(=O)(O)OC[C@H]3O[C@@H](n4cnc5c(N)ncnc54)[C@H](O)[C@@H]3O)[C@H]1C[C@@H](O)[C@@]13C[C@@H](CC[C@@H]21)[C@](C)(O)C3 | 27.5 |  |
| CCC(C)=C1OC(=O)[C@H](C)[C@H](O)[C@H](Cc2cccnc2)NC(=O)C(NC(=O)c2ncccc2O)C(C)OC1=O (stereo not given in full) | -13.7 |  |
| C[C@@]12CCC[C@@](C)(C(=O)O)[C@H]1CC[C@@]13C[C@@H](CC[C@H]12)[C@](C)(O)C3 | -8.59 |  |
| C=C1C[C@]23C=CC(=O)[C@@](C)(CCCC(C)C(=O)N[C@@H](CO)C(=O)O)[C@@H]2C[C@@H]1CC3 (stereo not given in full) | -28.5 |  |
| CO[C@@H](C[C@@H](C)[C@@H](O)/C=C/C=C/CNC(=O)C(C)(C)[C@H](O)\C(C)=C/C=C\C=C\Cc1cnco1)[C@]1(O)[C@@H](C)C(=O)N(C)[C@@]12COC2=O | -2.22 |  |
| O=C1CC(c2ccc(O)cc2)Oc2cc(O)cc(O)c21 (stereo not given) | -26.3 |  |
| O=C1CC(c2ccc(O)cc2)Oc2cc(O)ccc21 (stereo not given) | -8.52 |  |
| CN1CC[C@@]23c4ccccc4N[C@@H]1[C@@]21CCN(C)[C@@H]3Nc2ccccc21 | -7.32 |  |
| C[C@@]12CCC[C@@](C)(C(=O)O)[C@H]1C[C@@H](O)[C@@]13C[C@@H](CC[C@@H]21)[C@](C)(O)C3 | -7.25 |  |
| O=Cc1ccc2n1C[C@]1(OC2)O[C@H](CO)[C@@H](O)[C@@H]1O | 1.15 |  |
| C/C=C(/CO)C(=O)O[C@@H]1[C@H](O)[C@@H](C(=O)OC)O[C@@H]2C[C@H]3OC(n4cnc5c(N)ncnc54)[C@H](OC)[C@H]3O[C@@]12O (stereo not given in full) | -0.965 |  |
| C/C=C/[C@H]1[C@H]2C(=O)c3c(O)c(C)c(O)c(C)c3[C@]1(C(=O)O)C(=O)C=C2C | 5.35 |  |
| C[C@@]12C[C@@H](C[C@@H]3C(=O)O[C@@H](c4ccoc4)[C@H](OC(=O)c4ccccc4)[C@@H]31)OC2=O | -17.8 |  |
| C=C1CCC2C(C)(C(=O)O)CCC(CC/C(C)=C/C(=O)NC(CCC(N)=O)C(=O)O)[C@@]2(C)C1 (stereo not given in full) | -29.8 |  |
| CC(C)=CCC[C@]1(C)[C@H]2CC(=O)[C@@]3(CO3)[C@@H]1C2 | -14.8 |  |
| CCCCCC(=O)N[C@@H](CC(C)C)C(=O)N[C@H](C=O)CCC(=O)O (Hexanoyl-Leu-Glu-aldehyde) | 1.61 |  |

Source: PubChem BioAssay (NCATS)
